According to PubChem BioAssay (NCATS):
Several values for one entry are separate records, joined by “and”; a condition that tells them apart may be missing. Equal values may be shown once. Results filed as inconclusive are left out. Activity calls are given as the source filed them. Calls come from the whole dose curve; as a rule, active = well fitted curve in the direction sought with a large enough effect; inconclusive = small, poorly fitted or top-dose-only effect, or another doubt; inactive = no such curve, though single readings can be large; an effect the other way counts as inactive or inconclusive.

Assays:
[1] = target: Cytochrome P450 3A7 (Homo sapiens) (UniProt P24462); assay: Cytochrome P450 family 3 subfamily A member 7 (CYP3A7) small molecule antagonists: luciferase biochemical qHTS assay (AID 1963596); note: % is set by controls: 0 for no effect and ±100 for the full control effect; nearly all actives have a fitted effect of over 40% in size
Sequence of Cytochrome P450 3A7 (Homo sapiens) (P24462 whole entry, looked up): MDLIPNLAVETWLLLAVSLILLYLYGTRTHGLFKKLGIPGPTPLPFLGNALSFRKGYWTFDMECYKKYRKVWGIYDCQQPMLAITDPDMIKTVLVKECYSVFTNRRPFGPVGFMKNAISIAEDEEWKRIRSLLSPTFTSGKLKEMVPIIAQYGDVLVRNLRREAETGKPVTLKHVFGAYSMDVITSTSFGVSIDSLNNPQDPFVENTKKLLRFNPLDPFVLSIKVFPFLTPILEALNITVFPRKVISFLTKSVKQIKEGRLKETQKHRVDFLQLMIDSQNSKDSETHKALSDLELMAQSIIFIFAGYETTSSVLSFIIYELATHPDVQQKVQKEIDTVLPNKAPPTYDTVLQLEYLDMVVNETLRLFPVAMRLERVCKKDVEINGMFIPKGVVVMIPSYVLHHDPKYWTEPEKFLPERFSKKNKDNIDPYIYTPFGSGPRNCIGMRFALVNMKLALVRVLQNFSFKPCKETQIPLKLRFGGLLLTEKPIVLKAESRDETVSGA
How it was run: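 In this luminescent screen, enzyme and proluciferin substrate meet test compound for 10 min before NADPH regeneration solution drives a 1 h room-temperature reaction; detection reagent halts turnover and luminescence is read 20 min later.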

[2] = Viability qHTS for spleen associated tyrosine kinase inhibitor (SYKi) drug resistant MV4-11 cells (AID 1963824); note: nearly all actives have a fitted effect of over 35% in size; note: potency is the fitted concentration of half-maximal effect
How it was run: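 CellTiter-Glo luminescence, read 10 min after reagent addition, reports viability after a 72 hr compound exposure. Cells are an MV4-11 line made resistant to SYK inhibition, seeded at 500 per well onto compound-containing plates.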

[3] = Cellular viability qHTS for adrenocortical cancer (ACC) cell line SW-13 (AID 1963989); conditions: SW-13 ACC cells viability, CellTiter-Glo, 48 h; activity (max response): stronger effect = lower value; note: nearly all actives have a fitted effect of over 65% in size; note: potency is the fitted concentration of half-maximal effect;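 for activity (max response): cells grown in serum-free medium with ITS supplement; % is set by controls: 0 for no effect and ±100 for the full control effect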
How it was run: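 48 h treatment, SW-13 in ITS/DMEM serum-free; doses up to 46 uM; readout CellTiter-Glo luminescence; curve fit four-parameter logistic.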

[4] = Cellular viability qHTS for adrenocortical cancer (ACC) cell line NCI-H295R (AID 1963990); note: nearly all actives have a fitted effect of over 60% in size; note: potency is the fitted concentration of half-maximal effect
How it was run: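 Compound titrations (up to 46 uM final) are applied to NCI-H295R cultures for 48 h at 37C. Viable cell number is estimated by CellTiter-Glo signal, normalised to DMSO and doxorubicin controls.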

[5] = Quantitative highthroughput screen to assess conditional lethalithy of NOMO1 cells grown in RPMI1640 with untreated serum (RPMI+s) (AID 1963876);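 note: 100% = DMSO wells and 0% = empty wells without cells; nearly all actives have a fitted effect of over 35% in size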
How it was run: (§1)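 Each medium arm—HPLM with 10% dialyzed FBS, or RPMI1640 with 5 mM glucose and 10% untreated or dialyzed FBS—was screened against an 11-point, 3-fold compound titration for 48 h at 37 °C, with CellTiter-Glo luminescence as endpoint.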

[6] = Quantitative highthroughput screen to assess conditional lethalithy of NOMO1 cells grown in RPMI1640 with dialyzed fetal bovine serum (RPMI+ds) (AID 1963877);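 note: series mostly up to about 46 µM; 100% = DMSO control wells and 0% = empty wells; nearly all actives have a fitted effect of over 30% in size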
How it was run: as §1

[7] = Quantitative highthroughput screen to assess conditional lethalithy of NOMO1 cells grown in Human Plasma-Like Medium with dialyzed fetal bovine serum (HPLM+ds) (AID 1963878); note: nearly all actives have a fitted effect of over 35% in size; note: potency is the fitted concentration of half-maximal effect;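 for Viability: 100% = DMSO wells and 0% = empty wells on each plate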
How it was run: as §1

[8] = Quantitative highthroughput screen to assess conditional lethalithy of P12 Ichikawa cells grown in Human Plasma-Like Medium with dialyzed fetal bovine serum (HPLM+ds) (AID 1963879); conditions: Potency: viability; note: nearly all actives have a fitted effect of over 35% in size; note: potency is the fitted concentration of half-maximal effect; for Viability: series mostly up to about 46 µM
How it was run: as §1

[9] = Quantitative highthroughput screen to assess conditional lethalithy of P12 Ichikawa cells grown in RPMI1640 with dialyzed fetal bovine serum (RPMI+ds) (AID 1963880); conditions: Potency: P12-Ichikawa viability
How it was run: as §1

[10] = Quantitative highthroughput screen to assess conditional lethalithy of P12 Ichikawa cells grown in RPMI1640 with untreated serum (RPMI+s) (AID 1963881); conditions: Potency: viability
How it was run: as §1

CCCC(=O)O[C@]1(C(=O)CO)CC[C@H]2[C@@H]3CCC4=CC(=O)CC[C@]4(C)[C@H]3[C@@H](O)C[C@@]21C
inactive: Potency [1] | Potency [2] | activity (max response) [3] -3.14% | Potency [4]

CNCCc1ccccn1
inactive: Potency [1] | Potency [2] | activity (max response) [3] 13.5% | Potency [4]

c1ccc2[nH]c(-c3cscn3)nc2c1
active: Potency [7] 8.33 µM | Potency [8] 9.35 µM
inactive: Potency [1] | Potency [5] | Potency [6] | activity (max response) [3] -9.06% and -18.4% | Potency [4]

CCCN1CCN(c2ccc(C(=O)NC3(C(=O)NCC#N)CCCCC3)cc2)CC1
inactive: Potency [1] | Potency [2] | activity (max response) [3] -11.1% | Potency [4]

NC(=O)NS(=O)(=O)c1ccc(N)cc1
inactive: Potency [1] | Potency [2] | Potency [4]

O=C(NC[C@H](O)CN1CCc2ccccc2C1)c1cc(NC2COC2)ncn1
inactive: Potency [1] | Potency [5] | Potency [6] | Potency [7] | Potency [8] | Potency [9] | Potency [10] | activity (max response) [3] -16.9% | Potency [4]

CS(=O)(=O)c1ccc([C@@H](O)[C@@H](CO)NC(=O)C(Cl)Cl)cc1
inactive: Potency [1] | Potency [5] | Potency [6] | Potency [7] | Potency [8] | activity (max response) [3] -8.84% | Potency [4]

COc1cc2nc(-c3cc(F)ccc3O)nc(N[C@@H]3CNC[C@H]3C(C)(C)O)c2cc1OC
inactive: Potency [1]
active: Potency [2] 11.6 nM and 5.3 nM | Potency [3] 6.31 µM | Potency [4] 6.31 µM

Cc1cccc(Oc2cnc(=O)[nH]c2)c1
inactive: Potency [1] | Potency [2] | activity (max response) [3] 6.68% | Potency [4]

CNC(=O)Oc1ccc2c(c1)[C@]1(C)CCN(C)[C@@H]1N2C
inactive: Potency [1] | Potency [2] | activity (max response) [3] 16.2% | Potency [4]
